From PubChem BioAssay (Tox21)
Results filed as inconclusive are left out. The source made the active and inactive calls. Unless noted, calls come from the whole dose curve; as a rule, active = well fitted curve in the direction sought with a large enough effect in the repeat runs; inconclusive = weak or mixed curves; inactive = no such curve, though single readings can be large; an effect the other way counts as inactive or inconclusive.

Experiments:
[1] = qHTS assay to identify small molecule antagonists of the estrogen related receptor (ERR) signaling pathway from Tox21 library - cell viability counter screen (AID 1224834); note: nearly all actives have a fitted effect of over 30% in size
In short: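 Cytotoxicity of test substances is gauged in the same ERR cells used for the antagonist screen, after 17.5 h of compound treatment at 37 C, by CellTiter-Fluor fluorescence measured after 30 min.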

[2] = target: Luciferin 4-monooxygenase (Photinus pyralis) (UniProt P08659); experiment: qHTS assay to identify small molecule inhibitors of firefly luciferase (AID 1224835); note: nearly all actives have a fitted effect of over 25% in size
In short: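 Biochemical qHTS: compounds run as interplate titrations against purified firefly enzyme, with D-luciferin and ATP each at its KM concentration. Light output recorded by CCD imaging.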

[3] = qHTS assay to identify small molecule agonists of the constitutive androstane receptor (CAR) signaling pathway - cell viability counter screen (AID 1224836); note: nearly all actives have a fitted effect of over 45% in size
In short: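 23 h treatment, 37 C, 5% CO2. Cell line: HepG2 stably expressing hCAR with a CYP2B6-2.2kb construct. Co-treatment: PK11195, 0.75 uM final. Read-out: CellTiter-Fluor fluorescence intensity.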

[4] = qHTS assay to identify small molecule antagonists of the constitutive androstane receptor (CAR) signaling pathway - cell viability counter screen (AID 1224837); note: nearly all actives have a fitted effect of over 45% in size
In short: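 Multiplexed cytotoxicity read-out for the CAR antagonist screen: double-stable HepG2-CYP2B6-hCAR cells co-treated with 50 nM CITCO (final) and compound over 15 concentrations, incubated 23 hr, then assessed by CellTiter-Fluor fluorescence.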

[5] = qHTS assay to identify small molecule antagonists of the estrogen related receptor signaling pathway with the pleiotropic PPARgamma coactivator (PGC) from Tox21 10K library - cell viability counter screen (AID 1224840; active = well fitted cell-killing curve with a large enough effect in the repeat runs, not every such curve was filed as active; note: nearly all actives have a fitted effect of over 40% in size)
In short: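 Step one, plate 2,000 PGC/ERR cells per well; step two, incubate 6 h at 37 C/5% CO2; step three, pin-transfer compounds; step four, incubate 17.5 h; step five, add CellTiter-Fluor and read fluorescence after 30 min.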

[6] = qHTS assay to identify small molecule agonists of the hypoxia (HIF-1) signaling pathway - cell viability counter screen (AID 1224844; calls by dose curve; note: nearly all actives have a fitted effect of over 50% in size)
In short: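 Tox21 10K compounds were added to HRE-bla ME-180 cells (0.5% dialyzed FBS) and incubated 17 hrs at 37C; ATP-based CellTiter-Glo luminescence then reported cell viability in the same wells.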

[7] = qHTS assay to identify small molecule agonists of H2AX (AID 1224845; active = well fitted activation curve with a large enough effect in the signal ratio in the repeat runs, not every such curve was filed as active; the % refers to the signal ratio)
In short: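 Wild-type CHO-K1 cells, plated overnight, exposed 3hr at 37C to 15 concentrations (0.76% DMSO final). Lysed, then HTRF anti-pH2AX (S139) cryptate and anti-H2AX-d2 antibodies, 24 hr room temperature; 665/620 nm emission read.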

[8] = qHTS assay to identify small molecule agonists of the hypoxia (HIF-1) signaling pathway (AID 1224846; active = well fitted activation curve with a large enough effect in the signal ratio in the repeat runs, not every such curve was filed as active; the % refers to the signal ratio)
In short: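 Steps: seed ME-180 HRE-bla cells (2,000/well, 0.5% dialyzed FBS); incubate 5 hrs at 37C; pin-transfer compounds or DMSO; incubate 17 hrs; add LiveBLAzer B/G substrate CCF4-AM; measure reporter activation by FRET.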

[9] = qHTS assay to identify small molecule agonists of H2AX - cell viability counter screen (AID 1224847; calls by dose curve; note: top concentration of the series differs between compounds; nearly all actives have a fitted effect of over 30% in size)
In short: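 Compounds tested at 15 concentrations were incubated 3 hr at 37C with wild-type CHO-K1 cells; cellular ATP-based luminescence (CellTiter-Glo) indicated viability.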

[10] = qHTS RealTime-Glo MT Cell Viability Assay in HepG2 cells - 24 hour (AID 1224867); note: nearly all actives have a fitted effect of over 50% in size
In short: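 Viability was tracked continuously by NanoLuc luminescence from prosubstrate reduced by living HepG2 cells, at successive time points over 40 h of compound exposure. Cells with reagent were preincubated 5 h at 37 °C before compound addition.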

[11] = qHTS RealTime-Glo MT Cell Viability Assay in HEK293 cells - 32 hour (AID 1224868); note: top concentration of the series differs between compounds; nearly all actives have a fitted effect of over 50% in size
In short: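 Viability tracked continuously by luminescence as live cells reduce a prosubstrate for NanoLuc; HEK293 cells preincubated 5 h, compound-treated at 37 C, and read at 0, 8, 16, 24, 32 and 40 h.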

[12] = A CellTox Green Cytotoxicity Assay to monitor cytotoxicity in HEK293 cells - 0 hour (AID 1224869); note: nearly all actives have a fitted effect of over 50% in size
In short: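 Cytotoxicity was tracked continuously in HEK293 cells by a DNA-binding dye excluded from viable cells. Compounds were transferred in DMSO 5 h after seeding; fluorescence was recorded at intervals up to 40 h.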

[13] = target: Thyrotropin receptor (Homo sapiens) (UniProt P16473); experiment: qHTS assay to identify small molecule agonists of the thyroid stimulating hormone receptor (TSHR) signaling pathway (AID 1224843; calls by dose curve; note: nearly all actives have a fitted effect of over 45% in size)
In short: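 Steps: seed 800 TSHR-HEK293 cells per well; add test compound and hold 30 min at ambient temperature; dispense cAMP-d2 then anti-cAMP cryptate; incubate 1 h at ambient; measure fluorescence intensity.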

[14] = target: Nuclear receptor subfamily 1 group I member 3 (Homo sapiens) (UniProt Q14994); experiment: qHTS assay to identify small molecule antagonists of the constitutive androstane receptor (CAR) signaling pathway (AID 1224838); note: nearly all actives have a fitted effect of over 40% in size
In short: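 Compounds were titrated across 15 concentrations onto HepG2 cells double-stably expressing hCAR and a CYP2B6-2.2kb reporter, together with 50 nM CITCO (final). After 24 h at 37 C, luciferase activity was measured by luminescence.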

[15] = target: Nuclear receptor subfamily 1 group I member 3 (Homo sapiens) (UniProt Q14994); experiment: qHTS assay to identify small molecule agonists of the constitutive androstane receptor (CAR) signaling pathway (AID 1224839);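 note: HepG2 cells stably carrying human CAR and a CYP2B6 luciferase reporter; nearly all actives have a fitted effect of over 15% in size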
In short: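 Compounds tested at 15 concentrations on HepG2 cells stably harbouring hCAR and CYP2B6-2.2kb reporter constructs, co-treated with PK11195 (0.75 uM final), 24 h at 37 C; luminescent reporter signal quantified.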

[16] = qHTS assay to identify small molecule agonists of the estrogen related receptor signaling pathway with the pleiotropic PPARgamma coactivator (PGC) from Tox21 10K library (AID 1224842); note: nearly all actives have a fitted effect of over 15% in size
In short: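 PGC/ERR reporter cell line, 2,000 cells per well, incubated 6 h at 37 C before 23 nL compound in DMSO was added. After 18 h at 37 C, One-Glo luminescence read following 30 min at room temperature.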

[17] = qHTS assay to identify small molecule agonists of the estrogen related receptor (ERR) signaling pathway from Tox21 library (AID 1224849; calls by dose curve; note: nearly all actives have a fitted effect of over 15% in size); conditions: ERR reporter cell line, ONE-Glo luciferase, 18 h; at 92.4 µM (top of the series) unless noted
In short: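 Agonist signal is luciferase luminescence from an ERR reporter cell line treated 18 h at 37 C with DMSO-dissolved compounds, read 30 min after ONE-Glo addition at room temperature.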
% is set by controls: 0 for no effect and ±100 for the full control effect.

Chain of Nuclear receptor subfamily 1 group I member 3 (Homo sapiens) (Q14994 whole entry, looked up): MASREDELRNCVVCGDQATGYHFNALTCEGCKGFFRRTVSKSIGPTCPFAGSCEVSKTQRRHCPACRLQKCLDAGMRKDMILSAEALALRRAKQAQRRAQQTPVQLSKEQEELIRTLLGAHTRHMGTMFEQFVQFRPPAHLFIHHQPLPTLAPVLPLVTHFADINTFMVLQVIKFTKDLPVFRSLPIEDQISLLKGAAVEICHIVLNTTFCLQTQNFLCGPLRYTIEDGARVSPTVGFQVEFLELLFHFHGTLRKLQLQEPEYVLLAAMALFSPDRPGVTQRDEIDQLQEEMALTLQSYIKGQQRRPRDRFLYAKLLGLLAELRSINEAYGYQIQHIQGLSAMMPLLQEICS
Chain of Thyrotropin receptor (Homo sapiens) (P16473 whole entry, looked up): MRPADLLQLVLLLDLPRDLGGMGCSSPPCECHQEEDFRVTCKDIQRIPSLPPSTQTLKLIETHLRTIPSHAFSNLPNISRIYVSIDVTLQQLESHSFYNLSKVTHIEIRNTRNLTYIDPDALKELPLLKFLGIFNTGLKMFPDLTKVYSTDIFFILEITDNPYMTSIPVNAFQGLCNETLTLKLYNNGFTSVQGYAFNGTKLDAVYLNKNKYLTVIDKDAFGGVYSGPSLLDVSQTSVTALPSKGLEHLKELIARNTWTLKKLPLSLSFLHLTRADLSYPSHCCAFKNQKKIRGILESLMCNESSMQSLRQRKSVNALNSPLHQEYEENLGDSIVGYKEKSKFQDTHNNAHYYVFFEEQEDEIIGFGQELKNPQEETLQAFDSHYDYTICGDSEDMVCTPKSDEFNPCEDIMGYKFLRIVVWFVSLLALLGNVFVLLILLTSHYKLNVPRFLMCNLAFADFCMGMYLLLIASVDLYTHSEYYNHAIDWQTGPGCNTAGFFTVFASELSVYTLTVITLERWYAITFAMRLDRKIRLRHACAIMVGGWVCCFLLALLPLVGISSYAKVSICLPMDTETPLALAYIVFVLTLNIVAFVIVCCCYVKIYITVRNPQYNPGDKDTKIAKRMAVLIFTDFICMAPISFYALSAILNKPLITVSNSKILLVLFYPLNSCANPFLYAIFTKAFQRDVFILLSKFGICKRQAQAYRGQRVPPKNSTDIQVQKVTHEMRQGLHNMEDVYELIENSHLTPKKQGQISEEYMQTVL
Chain of Luciferin 4-monooxygenase (Photinus pyralis) (P08659 whole entry, looked up): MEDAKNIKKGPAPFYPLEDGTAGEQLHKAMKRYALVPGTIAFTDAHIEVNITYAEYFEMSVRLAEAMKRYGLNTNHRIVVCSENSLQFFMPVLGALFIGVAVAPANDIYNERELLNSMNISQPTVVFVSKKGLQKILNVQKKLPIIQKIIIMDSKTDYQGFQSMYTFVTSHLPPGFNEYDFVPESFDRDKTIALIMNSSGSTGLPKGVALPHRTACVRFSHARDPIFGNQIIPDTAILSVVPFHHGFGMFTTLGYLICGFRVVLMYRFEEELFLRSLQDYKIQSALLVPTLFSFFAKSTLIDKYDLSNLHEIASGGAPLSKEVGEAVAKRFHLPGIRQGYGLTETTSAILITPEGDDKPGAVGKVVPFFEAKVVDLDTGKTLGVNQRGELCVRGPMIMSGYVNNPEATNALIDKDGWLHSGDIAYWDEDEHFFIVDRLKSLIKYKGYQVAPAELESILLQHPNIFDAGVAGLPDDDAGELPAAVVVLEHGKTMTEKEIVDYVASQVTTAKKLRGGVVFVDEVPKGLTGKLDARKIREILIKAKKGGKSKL

N#CC(Br)(Br)C(N)=O
inactive: Potency [1] | Potency [2] | Potency [3] | Potency [4] | Potency [5] | Potency [6] | outcome [7] | outcome [8] | Potency [9] | Potency [10] | Potency [11] | outcome [12]

ClCOCCl
inactive: Potency [1] | Potency [2] | Potency [3] | Potency [4] | Potency [5] | Potency [13] | Potency [6] | outcome [7] | outcome [8] | Potency [9] | Potency [10] | outcome [12]

CCCCCCC(=O)CCCCCC/C=C/C[C@@H](O)[C@H](O)[C@@](N)(CO)C(=O)O
inactive: viability change, negative = cytotoxic [1] 6.53% [at 19 µM] | activity change, negative = inhibition [2] -3.87% [at 23.6 µM] | activity change, negative = cytotoxicity [4] -0.0318% [at 19 µM] | activity, negative = inhibition [14] -1.56% [at 19 µM] | activation [15] -1.84% [at 19 µM] | viability change, negative = cytotoxic [5] 12.4% [at 19 µM] | activation [13] -1.25% [at 19 µM] | activity change, negative = cytotoxicity [6] 0.46% [at 15.8 µM] | activation (H2AX phosphorylation) [7] -0.061% [at 31.6 µM] | activation [8] -0.0517% [at 15.8 µM] | activity change, negative = cytotoxicity [9] -0.19% [at 31.6 µM] | activity change, negative = cytotoxicity [10] 0.745% [at 15.8 µM] | activity change, negative = cytotoxic [11] 2.61% [at 15.8 µM] | cytotoxicity [12] 0.947% [at 15.8 µM]

CCOP(=O)(CN(CCO)CCO)OCC
inactive: Potency [1] | Potency [2] | Potency [3] | Potency [4] | Potency [5] | Potency [13] | Potency [6] | outcome [7] | outcome [8] | Potency [9] | Potency [10] | Potency [11] | outcome [12]

COC(=O)[C@@H](N)CCCN/C(N)=N/[N+](=O)[O-]
inactive: Potency [1] | Potency [2] | Potency [3] | Potency [4] | Potency [5] | Potency [13] | Potency [6] | outcome [7] | Potency [9] | Potency [10] | Potency [11] | outcome [12]

C[C@@H](N)[C@@H](O)c1ccccc1
inactive: Potency [1] | Potency [2] | Potency [4] | Potency [14] | Potency [15] | Potency [5] | Potency [13] | Potency [6] | outcome [7] | outcome [8] | Potency [9] | Potency [10] | Potency [11] | outcome [12]

CCOP(=S)(OCC)SCCl
inactive: Potency [1] | Potency [2] | Potency [3] | Potency [4] | Potency [5] | Potency [13] | Potency [6] | Potency [9] | Potency [10] | Potency [11] | outcome [12]

Oc1ccc2c3c1O[C@H]1[C@@H](O)C=C[C@H]4[C@@H](C2)NCC[C@@]341
inactive: Potency [1] | Potency [2] | Potency [3] | Potency [4] | Potency [5] | Potency [16] | Potency [13] | Potency [6] | outcome [7] | Potency [9] | activity change, positive = activation [17] -18.1% | Potency [10] | Potency [11] | outcome [12]

O=c1[nH]c2ccccc2n1C1CCNCC1
inactive: Potency [1] | Potency [2] | Potency [4] | Potency [14] | Potency [15] | Potency [5] | Potency [13] | Potency [6] | outcome [7] | outcome [8] | Potency [9] | Potency [10] | Potency [11] | outcome [12]
